Measured values reported in PubChem BioAssay (Tox21).
Inconclusive results are not listed. Activity calls are given as the source filed them. Unless noted, the call rests on the fitted dose curve.

Tests used:
[1] = Nuclear factor erythroid 2-related factor 2/antioxidant responsive element (Nrf2/ARE) small molecule agonists: qHTS cell viability counter screen in human keratinocytes (AID 1919968; active means well fitted curve in the direction sought with a large enough effect in the repeat runs; an effect the other way counts as inactive or inconclusive; further: nearly all actives have a fitted effect of over 55% in size; further: potency means the concentration at half of the fitted maximal effect)
Summary of the method: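 KeratinoSens cells (HaCaT keratinocytes stably carrying an ARE-luciferase reporter) were seeded at 1,500 cells/well and rested 5 h at 37 C/5% CO2. They were then exposed to compounds in DMSO for 23 h. Viability was read by CellTiter-Fluor fluorescence after 1 h.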

[2] = Nuclear factor erythroid 2-related factor 2/antioxidant responsive element (Nrf2/ARE) small molecule agonists: luciferase reporter gene qHTS assay in human keratinocytes (AID 1919969); further: nearly all actives have a fitted effect of over 35% in size; further: potency means the concentration at half of the fitted maximal effect
[3] = target: Gonadotropin-releasing hormone receptor (Homo sapiens) (UniProt P30968); assay: Human gonadotropin-releasing hormone receptor (GnRHR) small molecule agonists, calcium flux assay in GnRHR-HEK293 cells (AID 1920063); further: nearly all actives have a fitted effect of over 35% in size
Summary of the method: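 HEK293 cells stably expressing human GnRHR were plated 18 h at 37 °C, loaded with calcium dye 1 h at 37 °C, then given compound in agonist mode; fluorescence (Ex/Em 480/540) read kinetically for 3 min at 1 s intervals.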

[4] = target: KiSS-1 receptor (Homo sapiens) (UniProt Q969F8); assay: Human kisspeptin (KISS1R) small molecule agonists, calcium flux assay in KISS1R-HEK293 cells (AID 1920064; active means well fitted curve in the direction sought with a large enough effect in the repeat runs; an effect the other way counts as inactive or inconclusive)
Summary of the method: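 HEK293 cells stably expressing human KISS1R were plated 18 h at 37 °C, loaded with calcium dye for 1 h at 37 °C, then given compound by pin tool. Fluorescence (Ex/Em 480/540) was read kinetically for 3 min.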

[5] = G protein-coupled receptor (GPCR) small molecule agonists, calcium flux assay: HEK293 wild type cell line counter screen (AID 1920065)
Summary of the method: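 Cells were plated and cultured 18 h at 37 C/5% CO2, then loaded with calcium dye for 1 h at 37 C. Compounds in DMSO were pin-transferred in agonist mode, and fluorescence (Ex/Em 480/540) was read kinetically for 3 min at 1 s intervals.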

[6] = p53 small molecule agonists, cell-based qHTS assay with human liver microsomes (AID 1963577);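 further: p53 response element beta-lactamase reporter cells with liver microsomes plus NADPH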
Summary of the method: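 p53RE-bla cells; 5 h settle, 37 C/5% CO2; cpd + HLM 0.5 mg/mL + NADPH 0.5 mg/mL (final); 16 h 37 C; LiveBLAzer 2 h RT dark; fluorescence readout.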

[7] = p53 small molecule agonists, cell-based qHTS assay with rat liver microsomes (AID 1963578)
Summary of the method: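 Rat liver microsome activation: microsomes 0.5 mg/mL, NADPH 0.5 mg/mL final; p53RE-bla cells, 16 h 37 C; LiveBLAzer readout, 2 h RT dark.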

[8] = p53 small molecule agonists, cell-based qHTS assay with human liver microsomes: qHTS cell viability counter screen (AID 1963579); further: nearly all actives have a fitted effect of over 45% in size; further: potency means the concentration at half of the fitted maximal effect
Summary of the method: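 Luminescent CellTiter-Glo read-out, 30 min at room temperature, gauged cytotoxicity in p53RE-bla cells exposed 16 h at 37 C to DMSO-dissolved compounds with metabolic activation by human liver microsomes and NADPH, each 0.5 mg/mL final.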

[9] = p53 small molecule agonists, cell-based qHTS assay: qHTS cell viability counter screen (AID 1963581); further: nearly all actives have a fitted effect of over 45% in size; further: potency means the concentration at half of the fitted maximal effect
Summary of the method: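 p53RE-bla HCT-116 cells were exposed to compounds for 16 h at 37 C; after the beta-lactamase FRET read in the same wells, CellTiter-Glo was added and luminescence (intracellular ATP) read after 30 min at room temperature.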

[10] = p53 small molecule agonists, cell-based qHTS assay (AID 1963582; active means well fitted activation curve with a large enough effect in the signal ratio in the repeat runs, not every such curve was filed as active; the % refers to the signal ratio)
Summary of the method: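 p53RE-bla beta-lactamase reporter cells rested 5 h at 37 C/5% CO2, then received compounds in DMSO by pin transfer and were incubated 16 h at 37 C. LiveBLAzer B/G FRET substrate was loaded for 2 h at room temperature before fluorescence reading.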

[11] = target: 5-hydroxytryptamine receptor 2A (Homo sapiens) (UniProt P28223); assay: 5-hydroxytryptamine receptor 2A (HTR2A) small molecule agonists, cell-based qHTS assay (AID 1963587); further: nearly all actives have a fitted effect of over 30% in size
Summary of the method: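 Kinetic calcium-flux fluorescence (2 min, 1 sec intervals) after compound addition in agonist mode. HTR2A-CHO cells were cultured 18 h, then dye-loaded 1 h at 37 C.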

[12] = target: Muscarinic acetylcholine receptor M1 (Homo sapiens) (UniProt P11229); assay: Cholinergic receptor muscarinic 1 (CHRM1) small molecule agonists, cell-based qHTS assay (AID 1963589); further: nearly all actives have a fitted effect of over 35% in size; further: potency means the concentration at half of the fitted maximal effect
Summary of the method: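 CHO cells stably expressing human CHRM1, seeded 18 h at 37 C/5% CO2, dye-loaded 1 h at 37 C, then given compound in agonist mode; intracellular calcium fluorescence read kinetically at 1 s intervals. Fifteen concentrations, three independent runs.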

[13] = target: Beta-2 adrenergic receptor (Homo sapiens) (UniProt P07550); assay: Adrenergic beta2 receptor (ADRB2) small molecule antagonists, cell-based qHTS assay (AID 1963592); further: series mostly up to about 92 µM; nearly all actives have a fitted effect of over 50% in size
Summary of the method: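 Cells (CHO, stable ADRB2 overexpression) incubated 18-20hr at 37C; compounds added from DMSO; agonist mix (1nM isoproterenol, 100uM IBMX, 25uM Ro-20-1724) added; 0.5hr RT; d2-cAMP and anti-cAMP-cryptate added; 1hr RT; 665/615 nm read.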

[14] = target: D(2) dopamine receptor (Homo sapiens) (UniProt P14416); assay: Dopamine D2 receptor (DRD2) small molecule agonists, cell-based qHTS assay (AID 1963594); further: nearly all actives have a fitted effect of over 35% in size
Summary of the method: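 cAMP accumulation in DRD2-HEK293 cells measured by HTRF after 1 h detection; compounds added 10 min before NKH477 (200nM […]) forskolin-analogue stimulation, 30 min at room temperature, with Ro20-1724 present at 0.1 mM final.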

[15] = target: 5-hydroxytryptamine receptor 2A (Homo sapiens) (UniProt P28223); assay: 5-hydroxytryptamine receptor 2A (HTR2A) small molecule antagonists, cell-based qHTS assay (AID 1963586); further: nearly all actives have a fitted effect of over 45% in size
Summary of the method: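 Antagonist-mode intracellular calcium assay: DOI (4 nM) added after 5 min compound pre-incubation at room temperature to dye-loaded HTR2A-CHO cells. Fluorescence followed for 3 min, sampled every second.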

[16] = target: Muscarinic acetylcholine receptor M1 (Homo sapiens) (UniProt P11229); assay: Cholinergic receptor muscarinic 1 (CHRM1) small molecule antagonists, cell-based qHTS assay (AID 1963588); further: nearly all actives have a fitted effect of over 40% in size
Summary of the method: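 CHRM1-CHO calcium-flux assay, antagonist mode. Cells were seeded 18 h, dye-loaded 1 h at 37 C and given compound for 5 min at RT, then acetylcholine was added at 50nM. FDSS fluorescence was read 3 min; 15 concentrations, three runs.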

[17] = cAMP Responsive Elements (CRE) small molecule agonists, cell-based qHTS assay (AID 1963590)
Summary of the method: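 CRE-bla HEK 293T cells in DMEM with 10% dialyzed FBS, NEAA, pyruvate and 25 mM HEPES were plated 18 h at 37 C/5% CO2, then exposed to compounds in DMSO for 3 h before LiveBLAzer B/G FRET substrate addition.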

[18] = cAMP Responsive Elements (CRE) small molecule antagonists, cell-based qHTS assay (AID 1963591; active means well fitted inhibition curve with a large enough effect in the signal ratio in the repeat runs, not every such curve was filed as active; the % refers to the signal ratio)
Summary of the method: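 CRE-bla HEK293T cells were plated 18 h at 37 °C/5% CO2, pinned with compound in DMSO, then stimulated with NKH477 at 0.25 uM final for 3 h. LiveBLAzer B/G FRET substrate was added and plates incubated 2 h at room temperature.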

[19] = target: D(2) dopamine receptor (Homo sapiens) (UniProt P14416); assay: Dopamine D2 receptor (DRD2) small molecule antagonists, cell-based qHTS assay (AID 1963595; active means well fitted inhibition curve with a large enough effect in the signal ratio in the repeat runs, with a control signal flat; the % refers to the signal ratio; further: potency means the concentration at half of the fitted maximal effect)
Summary of the method: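 Cells were plated and grown for 24 h at 37 °C. Ro20-1724 (0.1 mM final) went in first, then compound for 10 min. NKH477 (200 nM) with quinpirole (12 nM) followed for 30 min at RT, then HTRF detection reagents for 1 h.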
On the % scale 0 is the no-effect control and ±100 the full control effect.

KiSS-1 receptor (Homo sapiens), sequence (Q969F8 whole entry, looked up): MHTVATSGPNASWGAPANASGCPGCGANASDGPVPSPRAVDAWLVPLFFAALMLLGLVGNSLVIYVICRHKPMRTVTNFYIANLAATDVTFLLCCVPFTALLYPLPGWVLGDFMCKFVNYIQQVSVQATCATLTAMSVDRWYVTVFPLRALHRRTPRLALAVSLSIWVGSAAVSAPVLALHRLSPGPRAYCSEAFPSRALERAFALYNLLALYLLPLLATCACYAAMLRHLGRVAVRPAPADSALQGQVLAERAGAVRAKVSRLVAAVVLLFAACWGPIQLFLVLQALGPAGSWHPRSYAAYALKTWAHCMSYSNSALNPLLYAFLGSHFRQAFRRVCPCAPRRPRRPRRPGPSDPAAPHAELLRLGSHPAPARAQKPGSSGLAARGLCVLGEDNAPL
Gonadotropin-releasing hormone receptor (Homo sapiens), sequence (P30968 whole entry, looked up): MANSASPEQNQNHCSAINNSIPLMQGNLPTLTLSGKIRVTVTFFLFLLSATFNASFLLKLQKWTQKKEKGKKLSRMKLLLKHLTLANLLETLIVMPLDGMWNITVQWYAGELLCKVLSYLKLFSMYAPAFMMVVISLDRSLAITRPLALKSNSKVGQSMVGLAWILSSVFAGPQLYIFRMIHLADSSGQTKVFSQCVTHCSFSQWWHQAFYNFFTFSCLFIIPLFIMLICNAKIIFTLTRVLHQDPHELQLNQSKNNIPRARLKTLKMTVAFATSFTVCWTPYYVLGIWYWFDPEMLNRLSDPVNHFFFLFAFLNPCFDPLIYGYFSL
Beta-2 adrenergic receptor (Homo sapiens), sequence (P07550 whole entry, looked up): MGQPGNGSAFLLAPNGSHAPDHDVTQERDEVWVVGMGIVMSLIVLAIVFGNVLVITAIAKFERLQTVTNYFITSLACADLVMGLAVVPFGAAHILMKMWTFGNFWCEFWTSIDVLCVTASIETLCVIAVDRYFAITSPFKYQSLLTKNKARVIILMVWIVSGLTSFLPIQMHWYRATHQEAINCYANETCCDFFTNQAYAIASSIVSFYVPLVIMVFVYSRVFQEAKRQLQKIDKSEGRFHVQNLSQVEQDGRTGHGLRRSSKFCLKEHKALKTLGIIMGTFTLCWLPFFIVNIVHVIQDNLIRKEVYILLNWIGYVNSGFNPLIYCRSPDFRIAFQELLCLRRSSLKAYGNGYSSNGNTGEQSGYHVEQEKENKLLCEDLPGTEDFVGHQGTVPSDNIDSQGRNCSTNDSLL
Muscarinic acetylcholine receptor M1 (Homo sapiens), sequence (P11229 whole entry, looked up): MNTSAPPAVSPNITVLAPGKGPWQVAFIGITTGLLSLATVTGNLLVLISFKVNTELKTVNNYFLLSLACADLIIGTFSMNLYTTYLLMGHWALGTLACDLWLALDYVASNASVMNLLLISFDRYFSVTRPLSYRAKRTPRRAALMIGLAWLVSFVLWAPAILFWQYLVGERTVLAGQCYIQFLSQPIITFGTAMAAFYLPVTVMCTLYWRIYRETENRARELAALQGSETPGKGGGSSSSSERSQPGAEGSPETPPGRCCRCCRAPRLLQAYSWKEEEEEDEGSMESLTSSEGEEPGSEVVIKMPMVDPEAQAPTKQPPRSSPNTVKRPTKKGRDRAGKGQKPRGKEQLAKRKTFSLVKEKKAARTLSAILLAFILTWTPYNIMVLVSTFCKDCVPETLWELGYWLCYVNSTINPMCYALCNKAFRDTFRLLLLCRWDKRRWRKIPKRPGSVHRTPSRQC
5-hydroxytryptamine receptor 2A (Homo sapiens), sequence (P28223 whole entry, looked up): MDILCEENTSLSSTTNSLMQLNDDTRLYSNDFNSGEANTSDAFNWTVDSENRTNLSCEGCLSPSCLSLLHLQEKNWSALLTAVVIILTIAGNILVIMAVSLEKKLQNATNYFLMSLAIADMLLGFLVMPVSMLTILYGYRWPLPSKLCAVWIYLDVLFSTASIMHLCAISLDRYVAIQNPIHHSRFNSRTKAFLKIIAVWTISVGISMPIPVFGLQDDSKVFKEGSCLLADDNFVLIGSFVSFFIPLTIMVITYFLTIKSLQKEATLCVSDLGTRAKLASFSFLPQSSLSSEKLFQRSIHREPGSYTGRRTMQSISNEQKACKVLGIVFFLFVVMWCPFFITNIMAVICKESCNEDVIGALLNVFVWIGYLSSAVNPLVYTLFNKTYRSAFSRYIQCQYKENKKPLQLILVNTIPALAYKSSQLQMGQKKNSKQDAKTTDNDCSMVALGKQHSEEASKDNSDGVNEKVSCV
D(2) dopamine receptor (Homo sapiens), sequence (P14416 whole entry, looked up): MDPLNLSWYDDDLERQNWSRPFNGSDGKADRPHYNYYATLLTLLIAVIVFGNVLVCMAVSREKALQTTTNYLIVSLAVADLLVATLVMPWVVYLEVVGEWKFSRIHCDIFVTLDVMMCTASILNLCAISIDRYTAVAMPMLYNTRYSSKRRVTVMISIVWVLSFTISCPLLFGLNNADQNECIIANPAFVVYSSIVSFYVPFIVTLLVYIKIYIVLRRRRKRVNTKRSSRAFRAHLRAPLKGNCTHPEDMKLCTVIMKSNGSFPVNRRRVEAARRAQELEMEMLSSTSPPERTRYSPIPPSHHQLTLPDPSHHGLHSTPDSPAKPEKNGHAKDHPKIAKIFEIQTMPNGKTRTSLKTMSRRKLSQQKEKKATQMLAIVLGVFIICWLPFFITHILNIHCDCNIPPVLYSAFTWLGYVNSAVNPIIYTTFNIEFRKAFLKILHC

CCCN(CCC)c1c([N+](=O)[O-])cc(C(F)(F)F)c(N)c1[N+](=O)[O-]
inactive: Potency [2] | Potency [3] | outcome [4] | outcome [5] | Potency [6] | Potency [7] | Potency [8] | Potency [10] | Potency [11] | Potency [12] | Potency [13] | Potency [14]
active: Potency [1] 24.3 µM | Potency [9] 18.2 µM

Nc1cc([N+](=O)[O-])cc(Cl)c1O
inactive: Potency [1] | Potency [2] | Potency [3] | outcome [4] | outcome [5] | Potency [6] | Potency [7] | Potency [8] | Potency [9] | Potency [10] | Potency [15] | Potency [16] | Potency [12] | Potency [17] | Potency [18] | Potency [13] | Potency [14] | Potency [19]

CCOc1cc(OCC)c(C(C)=O)cc1OCC
inactive: Potency [1] | Potency [2] | Potency [3] | outcome [4] | outcome [5] | Potency [6] | Potency [7] | Potency [8] | Potency [9] | Potency [10] | Potency [15] | Potency [11] | Potency [16] | Potency [13] | Potency [14] | Potency [19]

CCCCCCC
inactive: Potency [1] | Potency [2] | Potency [3] | outcome [4] | outcome [5] | Potency [6] | Potency [7] | Potency [8] | Potency [9] | Potency [10] | Potency [15] | Potency [11] | Potency [12] | Potency [18] | Potency [13] | Potency [14] | Potency [19]

CCC(=O)OC(=O)CC
active: Potency [2] 27.1 µM
inactive: Potency [1] | Potency [3] | outcome [4] | outcome [5] | Potency [6] | Potency [7] | Potency [8] | Potency [9] | Potency [10] | Potency [11] | Potency [16] | Potency [12] | Potency [17] | Potency [18] | Potency [13] | Potency [14] | Potency [19]

CC1=CC(O)CC(C)(C)C1 (stereo not given)
inactive: Potency [1] | Potency [2] | Potency [3] | outcome [4] | outcome [5] | Potency [6] | Potency [7] | Potency [8] | Potency [9] | Potency [10] | Potency [15] | Potency [11] | Potency [16] | Potency [17] | Potency [18] | Potency [13] | Potency [19]

C[n+]1cc2c3c(ccc2c2ccc4cc5c(cc4c21)OCO5)OCO3
active: Potency [1] 1.64 µM | Potency [2] 1.46 µM | Potency [8] 9.73 µM | Potency [19] 13 µM
inactive: activity change [3] 3.58% [at 11.8 µM, stronger effect = higher value] | activation [4] 0.698% [at 15.8 µM] | activation [5] 3.71% [at 11.8 µM] | activation [6] -8.2% [at 13.5 µM] | activation [7] -6.71% [at 13.6 µM] | activity change, negative = cytotoxicity [9] -21.2% [at 13.5 µM] | activation [10] -0.417% [at 13.5 µM] | activation [11] 10.7% [at 15.9 µM] | activity, negative = inhibition [16] -0.831% [at 12.6 µM] | activation [12] 0.0411% [at 15.8 µM]

Cc1occc1C(=O)Nc1ccc(C(=O)N2CCC(F)(F)/C(=C\C(=O)N3CCC(N4CCCCC4)CC3)c3ccccc32)cc1
inactive: Potency [1] | Potency [2] | Potency [3] | outcome [4] | outcome [5] | Potency [6] | Potency [7] | Potency [8] | Potency [9] | Potency [10] | Potency [15] | Potency [11] | Potency [12] | Potency [17] | Potency [18] | Potency [13] | Potency [14] | Potency [19]

C/C=C(\C)C(=O)OCCc1ccccc1
inactive: Potency [1] | Potency [2] | Potency [3] | outcome [4] | outcome [5] | Potency [6] | Potency [7] | Potency [8] | Potency [9] | Potency [10] | Potency [15] | Potency [11] | Potency [12] | Potency [17] | Potency [18] | Potency [13] | Potency [14] | Potency [19]

Oc1cn2c(n1)Nc1ccc(Cl)c(Cl)c1C2
inactive: activity change, negative = cytotoxicity [1] -5.95% [at 19 µM] | activity, positive = activation [2] -4.99% [at 19 µM] | activity change [3] -1.21% [at 11.8 µM, stronger effect = higher value] | activation [4] 1.57% [at 15.8 µM] | activation [5] 0.199% [at 11.8 µM] | activation [6] -4.43% [at 13.5 µM] | activation [7] -0.253% [at 13.6 µM] | activity change, negative = cytotoxicity [8] -1.56% [at 13.5 µM] | activity change, negative = cytotoxicity [9] -7.7% [at 13.5 µM] | activation [10] 2.32% [at 13.5 µM] | activity, negative = inhibition [15] 4.4% [at 12.7 µM] | activation [11] 4.55% [at 15.9 µM] | activity, negative = inhibition [16] -10.4% [at 12.6 µM] | activation [12] -0.629% [at 15.8 µM] | activity change, negative = inhibition [13] 8.99% [at 19 µM] | activation [14] 1.31% [at 19 µM] | activity change, negative = inhibition [19] -3.31% [at 18.9 µM]

Cc1cccc(C)n1
inactive: Potency [1] | Potency [2] | Potency [3] | outcome [4] | outcome [5] | Potency [6] | Potency [7] | Potency [8] | Potency [9] | Potency [10] | Potency [11] | Potency [16] | Potency [12] | Potency [17] | Potency [18] | Potency [13] | Potency [14] | Potency [19]

CCCCOC(=O)[C@@H](C)Oc1ccc(Oc2ccc(C(F)(F)F)cn2)cc1
inactive: Potency [1] | Potency [2] | Potency [3] | outcome [4] | outcome [5] | Potency [6] | Potency [7] | Potency [8] | Potency [9] | Potency [10] | Potency [15] | Potency [11] | Potency [16] | Potency [12] | Potency [18] | Potency [13] | Potency [14] | Potency [19]

O=C(O)P(=O)(O)O
inactive: Potency [1] | Potency [2] | Potency [3] | outcome [4] | outcome [5] | Potency [6] | Potency [7] | Potency [8] | Potency [9] | Potency [10] | Potency [18] | Potency [13] | Potency [14] | Potency [19]

Nc1c(Cl)cc(Cl)cc1Cl
inactive: Potency [1] | Potency [2] | Potency [3] | outcome [4] | outcome [5] | Potency [6] | Potency [7] | Potency [8] | Potency [9] | Potency [10] | Potency [15] | Potency [11] | Potency [17] | Potency [18] | Potency [13] | Potency [14] | Potency [19]
active: Potency [12] 8.58 µM
